Results filed as inconclusive are left out. The source made the active and inactive calls.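 The calls were made as follows, unless noted: active = inhibition above 50%, about 3 SD of the validation set; inactive = the rest.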
Tests used:
[1] = rapamycin-like changes in RPL19A-GFP expression – cell-based, S. cerevisiae, multiplex flow cytometry, primary screen (AID 1862; in the data active = percent of DMSO control GFP below about 86%;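 also: lower values mimic rapamycin by blocking the RPL19A rise seen in DMSO cells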); details: S. cerevisiae RPL19A-GFP strain, flow cytometry fluorescence, 3 h; at 10 µM; stronger effect = lower value
[2] = TOR pathway GLN3 branch reporter MEP2-GFP changes – S. cerevisiae, multiplex flow cytometry, primary screen (AID 1867;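 active = GFP response, as percent of the DMSO control, above the screen-wide mean plus 3 SD, about 139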;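 also: median GFP channel fluorescence of barcode-gated MEP2-GFP cells measured by flow cytometry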); details: S. cerevisiae MEP2-GFP strain, 3 h, at 10 µM, stronger effect = higher value, 100% means same as DMSO wells
[3] = TOR pathway RTG branch CIT2 reporter changes – S. cerevisiae, GFP fusion, multiplex flow cytometry, primary screen (AID 1870;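 active = percent response above a set limit, the screen-wide mean plus 3 SD, cut at about 130% in these data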;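 also: barcoded CIT2-GFP strain pooled with four other GFP strains with rapamycin as positive control; median GFP fluorescence per well over plate mean of DMSO wells so 100% = DMSO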); details: S. cerevisiae CIT2-GFP expression, 3 h, at 10 µM, stronger effect = higher value
[4] = TOR pathway LAP4-GFP level changes – S. cerevisiae, multiplex flow cytometry, primary screen (AID 1873;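 active = GFP signal, as percent of the solvent control, above the screen mean plus 3 SD, about 149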); details: S. cerevisiae LAP4-GFP expression, 3 h, at 10 µM, stronger effect = higher value
[5] = yeast AGP1-GFP level changes, GLN3 branch – cell-based, multiplex flow cytometry, S. cerevisiae, primary screen (AID 1887;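 active = GFP signal above the screen-wide mean plus 3 SD, that is over about 124.5% of the solvent control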;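 also: AGP1-GFP fusion strain of S. cerevisiae within a five-strain barcoded multiplex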); details: 3 h, at 10 µM, stronger effect = higher value
[6] = reduced mouse 2C T cell binding to pMHC/ICAM-1 vesicles – MLPCN validation set, flow cytometry, LFA-1/ICAM-1 modulator project, pilot screen (AID 2523;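 active = response below a set limit, under 55% cells CD8-positive and vesicle-bound, and CD8 cells' 90th-percentile brightness under 279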;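 as to vesicle binding response: mean PE anti-B7-1 fluorescence of CD8+ cells relative to row control; 100% = QL9-loaded vesicles with DMSO vehicle in the same plate row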); details: 2C mouse CD8+ T cells, at 7 µM, stronger effect = lower value; double positive events: measured here: CD8+/vesicle+ event percentage
[7] = target: Integrin beta-1 (Homo sapiens) + Integrin alpha-4 (Homo sapiens) (UniProt P13612+P05556); assay: alpha4beta1 integrin LIBS antibody binding reduction – U937 cells, HUTS-21 mAb, flow cytometry, validation set, VLA-4 allosteric modulator project, pilot screen (AID 2674); details: HUTS-21 LIBS mAb binding, at 6.7 µM, stronger effect = higher value, binding induced by LDV ligand;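 also: antibody binding induced by the VLA-4 ligand LDV present at three times its Kd; 0% = LDV ligand with antibody and no compound and 100% = antibody without LDV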
Sequence of Integrin beta-1 (Homo sapiens) + Integrin alpha-4 (Homo sapiens) (P05556 whole entry, looked up): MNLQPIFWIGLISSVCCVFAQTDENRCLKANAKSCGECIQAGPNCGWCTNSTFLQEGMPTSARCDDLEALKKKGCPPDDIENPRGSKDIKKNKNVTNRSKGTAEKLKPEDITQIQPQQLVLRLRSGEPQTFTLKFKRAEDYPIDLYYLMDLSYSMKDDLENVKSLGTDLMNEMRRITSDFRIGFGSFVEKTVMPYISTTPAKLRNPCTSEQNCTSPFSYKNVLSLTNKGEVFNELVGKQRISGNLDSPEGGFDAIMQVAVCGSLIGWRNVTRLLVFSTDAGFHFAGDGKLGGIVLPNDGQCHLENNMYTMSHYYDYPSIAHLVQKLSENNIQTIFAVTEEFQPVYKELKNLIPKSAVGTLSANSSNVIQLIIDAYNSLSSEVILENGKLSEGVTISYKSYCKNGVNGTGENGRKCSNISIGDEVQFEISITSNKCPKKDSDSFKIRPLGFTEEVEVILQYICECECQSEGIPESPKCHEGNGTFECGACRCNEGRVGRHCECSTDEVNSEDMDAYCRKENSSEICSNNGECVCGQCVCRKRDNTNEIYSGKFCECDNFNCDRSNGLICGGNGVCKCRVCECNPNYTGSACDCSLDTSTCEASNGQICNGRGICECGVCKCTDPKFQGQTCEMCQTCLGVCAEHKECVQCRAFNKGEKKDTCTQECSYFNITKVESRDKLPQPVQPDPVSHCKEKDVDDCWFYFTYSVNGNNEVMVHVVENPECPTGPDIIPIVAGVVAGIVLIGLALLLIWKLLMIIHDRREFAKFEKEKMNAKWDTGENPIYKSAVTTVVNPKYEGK
Sequence of Integrin beta-1 (Homo sapiens) + Integrin alpha-4 (Homo sapiens) (P13612 whole entry, looked up): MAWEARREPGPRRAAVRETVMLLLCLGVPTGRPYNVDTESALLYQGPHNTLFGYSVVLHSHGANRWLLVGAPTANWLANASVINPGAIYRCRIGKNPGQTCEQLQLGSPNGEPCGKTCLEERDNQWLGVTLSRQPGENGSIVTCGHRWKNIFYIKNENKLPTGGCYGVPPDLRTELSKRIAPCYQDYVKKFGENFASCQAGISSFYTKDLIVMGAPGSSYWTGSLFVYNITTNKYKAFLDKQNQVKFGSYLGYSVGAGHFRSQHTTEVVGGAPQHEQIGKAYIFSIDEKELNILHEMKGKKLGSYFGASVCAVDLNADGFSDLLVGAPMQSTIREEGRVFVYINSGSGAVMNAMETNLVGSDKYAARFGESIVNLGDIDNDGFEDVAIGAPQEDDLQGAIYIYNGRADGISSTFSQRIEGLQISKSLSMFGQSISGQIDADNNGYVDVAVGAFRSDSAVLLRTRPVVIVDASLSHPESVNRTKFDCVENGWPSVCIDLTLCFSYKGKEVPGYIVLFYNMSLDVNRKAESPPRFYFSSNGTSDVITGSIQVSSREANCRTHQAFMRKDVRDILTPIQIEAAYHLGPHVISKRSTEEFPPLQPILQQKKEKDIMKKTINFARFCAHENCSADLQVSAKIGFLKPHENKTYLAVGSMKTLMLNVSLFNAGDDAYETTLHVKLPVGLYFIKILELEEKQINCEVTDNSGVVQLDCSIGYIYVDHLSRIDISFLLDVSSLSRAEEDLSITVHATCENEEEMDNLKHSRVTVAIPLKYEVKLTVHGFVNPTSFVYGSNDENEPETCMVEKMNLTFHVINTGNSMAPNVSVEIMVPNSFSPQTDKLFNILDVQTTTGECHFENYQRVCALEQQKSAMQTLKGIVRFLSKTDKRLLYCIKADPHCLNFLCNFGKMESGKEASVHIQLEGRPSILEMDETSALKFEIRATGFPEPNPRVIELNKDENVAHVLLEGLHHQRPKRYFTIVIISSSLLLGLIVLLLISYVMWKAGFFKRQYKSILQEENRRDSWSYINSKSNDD

[8] = calorie-restriction mimetic ROS inhibitors, yeast – validation compound set, pilot screen (AID 2706;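 active = superoxide response below 65% of plate, a cut near 3 SD across the whole screen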;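 also: yeast exposed to compound for one week at 30 degrees C before staining; 100% = mean of all compound wells on the same plate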); details: S. cerevisiae aging, superoxide DHE fluorescence; at 10 µM; stronger effect = lower value
[9] = target: Beta-adrenergic receptor kinase 1 (Homo sapiens) (UniProt P25098); assay: GRK2 binders displacing RNA aptamer, biochemical, validation, human GRK2, bead flow cytometry (AID 488806;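 active = aptamer binding inhibition above 30%, about 3 SD of noise from non-fluorescent compounds; inactive = inhibition at or below 30%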); details: bead-bound GRK2, FAM-aptamer displacement, at 10 µM, stronger effect = higher value
Sequence of Beta-adrenergic receptor kinase 1 (Homo sapiens) (P25098 whole entry, looked up): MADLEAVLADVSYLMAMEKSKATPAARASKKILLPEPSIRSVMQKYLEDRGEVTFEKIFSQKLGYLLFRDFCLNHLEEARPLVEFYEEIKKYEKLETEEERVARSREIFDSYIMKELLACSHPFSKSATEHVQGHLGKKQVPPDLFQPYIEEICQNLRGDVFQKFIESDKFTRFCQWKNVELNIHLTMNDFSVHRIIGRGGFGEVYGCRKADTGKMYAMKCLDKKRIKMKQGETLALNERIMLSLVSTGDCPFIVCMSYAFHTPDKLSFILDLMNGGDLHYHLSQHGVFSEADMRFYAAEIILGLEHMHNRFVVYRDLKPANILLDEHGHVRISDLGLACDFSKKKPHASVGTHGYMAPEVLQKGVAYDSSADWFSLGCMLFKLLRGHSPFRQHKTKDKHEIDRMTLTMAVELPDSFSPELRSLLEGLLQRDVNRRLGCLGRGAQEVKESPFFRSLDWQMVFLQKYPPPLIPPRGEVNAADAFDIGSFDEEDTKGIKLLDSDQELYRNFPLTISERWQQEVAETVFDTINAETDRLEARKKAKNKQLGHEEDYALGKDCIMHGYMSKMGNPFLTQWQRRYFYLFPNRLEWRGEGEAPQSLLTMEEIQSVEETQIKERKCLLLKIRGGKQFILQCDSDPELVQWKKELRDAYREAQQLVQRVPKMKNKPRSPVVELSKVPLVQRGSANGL

[10] = target: Beta-2 adrenergic receptor (Homo sapiens) (UniProt P07550); assay: agonist-induced loss of surface beta2AR – cell-based, FAP fluorogen, flow cytometry, validation set, pilot screen (AID 504459;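 active = percent response above 42, roughly 3 SD of non-fluorescent test compounds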;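 also: agonist-driven loss of surface beta2AR via internalization measured by FAP dye flow cytometry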); details: Am2.2-beta2AR cells, at 10 µM, stronger effect = higher value
Sequence of Beta-2 adrenergic receptor (Homo sapiens) (P07550 whole entry, looked up): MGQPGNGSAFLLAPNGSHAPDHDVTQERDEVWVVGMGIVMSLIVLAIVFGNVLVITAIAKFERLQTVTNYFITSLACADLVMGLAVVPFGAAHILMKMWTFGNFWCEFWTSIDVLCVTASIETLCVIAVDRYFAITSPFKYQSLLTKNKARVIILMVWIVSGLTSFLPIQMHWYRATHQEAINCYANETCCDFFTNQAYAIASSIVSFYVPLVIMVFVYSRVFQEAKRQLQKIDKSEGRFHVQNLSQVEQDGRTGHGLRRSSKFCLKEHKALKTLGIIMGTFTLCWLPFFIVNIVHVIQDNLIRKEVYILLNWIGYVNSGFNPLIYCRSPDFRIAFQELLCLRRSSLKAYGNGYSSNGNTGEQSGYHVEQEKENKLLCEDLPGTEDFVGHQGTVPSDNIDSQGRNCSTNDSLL

[11] = target: AP-2 complex subunit beta (Homo sapiens) (UniProt P63010); assay: beta-arrestin/AP2 interaction blockers – biochemical, validation set, GST-AP2 beads, flow cytometry, pilot screen (AID 504541;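 active = inhibition above 54%, about 3 SD of non-fluorescent compounds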;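 also: AP2 carries R879A mutation and is captured from E. coli lysate; bead-bound FITC arrestin peptide fluorescence measuring arrestin peptide binding to AP2; 0% = DMSO wells and 100% = excess unlabeled arrestin peptide control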); details: FITC arrestin peptide, at 10 µM, stronger effect = higher value, AP2 beta2 appendage fragment, R879A mutant
Sequence of AP-2 complex subunit beta (Homo sapiens) (P63010 whole entry, looked up, the tested form may be a part, one chain of several): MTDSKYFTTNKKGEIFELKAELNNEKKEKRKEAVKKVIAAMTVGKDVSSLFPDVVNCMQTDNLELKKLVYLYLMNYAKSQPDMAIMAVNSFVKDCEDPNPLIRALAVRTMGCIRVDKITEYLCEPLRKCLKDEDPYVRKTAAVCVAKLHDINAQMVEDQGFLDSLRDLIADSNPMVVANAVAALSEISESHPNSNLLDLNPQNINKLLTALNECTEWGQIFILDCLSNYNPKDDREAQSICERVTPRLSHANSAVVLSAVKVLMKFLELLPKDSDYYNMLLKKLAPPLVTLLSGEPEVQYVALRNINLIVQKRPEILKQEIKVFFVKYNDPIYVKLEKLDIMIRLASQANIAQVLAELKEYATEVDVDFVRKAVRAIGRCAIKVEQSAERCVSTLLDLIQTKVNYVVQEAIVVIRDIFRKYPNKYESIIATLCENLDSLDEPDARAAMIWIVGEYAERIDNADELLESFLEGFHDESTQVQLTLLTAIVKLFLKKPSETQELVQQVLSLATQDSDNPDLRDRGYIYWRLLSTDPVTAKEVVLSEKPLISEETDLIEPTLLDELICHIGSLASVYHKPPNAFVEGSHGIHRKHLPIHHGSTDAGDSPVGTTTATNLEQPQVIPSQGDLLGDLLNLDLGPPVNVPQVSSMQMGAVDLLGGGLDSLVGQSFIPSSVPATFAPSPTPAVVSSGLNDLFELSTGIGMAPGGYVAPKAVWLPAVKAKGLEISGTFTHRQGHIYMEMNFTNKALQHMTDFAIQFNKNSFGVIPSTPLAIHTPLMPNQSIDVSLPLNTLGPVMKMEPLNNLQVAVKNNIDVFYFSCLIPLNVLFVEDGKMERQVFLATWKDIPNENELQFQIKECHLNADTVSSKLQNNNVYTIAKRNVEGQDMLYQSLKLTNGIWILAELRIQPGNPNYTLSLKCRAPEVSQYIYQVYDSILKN

[12] = cytosolic pH regulators acting via V-ATPase – S. cerevisiae, pHLuorin, HTS validation (AID 504600; in the data active = response above about 15%;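 also: plate controls were DMSO for no effect and reference compound for full effect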); details: V-ATPase proton transport, at 10 µM, stronger effect = higher value
[13] = system: anti-desmoglein-3 scFv antibody binding to human DSG3; assay: blockers of pathogenic pemphigus antibody–desmoglein-3 binding – biochemical, validation compound set, bead-based, flow cytometry, pilot screen (AID 588368;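 active = binding below the plate cutoff, the plate median minus 3 SD, with a reading above zero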;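 also: signal is the median channel fluorescence of bead-bound GFP antibody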); details: Protein G beads, DSG3-Fc, scFv-GFP binding, at 10 µM, stronger effect = lower value
[14] = Nile Red efflux blockade in pump-expressing yeast – validation compound set, multiplex, phenotypic, pilot screen (AID 588506;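 active = efflux inhibition above 0.42, the validation set average plus 4 SD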;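 also: Nile Red retained in cells so higher fluorescence means more efflux inhibition; 0 = negative control wells and 1 = enniatin B 25 µM full block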); details: S. cerevisiae pump-expressing triplex, Nile Red efflux flow cytometry; at 10 µM; stronger effect = higher value; the pumps come from Candida albicans
[15] = target: ATP-binding cassette sub-family B member 6 (Homo sapiens) (UniProt Q9NP58); assay: blockers of ABCB6-driven porphyrin uptake – K562-ABCB6 cells, flow cytometry, validation set, pilot screen (AID 588550;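 active = inhibition above the screen-wide mean plus 3 SD, about 51%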;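 also: 0% = DMSO wells and 100% = benzethonium chloride 70 µM positive control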); details: K562-ABCB6 porphyrin accumulation, 1 h, at 10 µM, stronger effect = higher value
Sequence of ATP-binding cassette sub-family B member 6 (Homo sapiens) (Q9NP58 whole entry, looked up): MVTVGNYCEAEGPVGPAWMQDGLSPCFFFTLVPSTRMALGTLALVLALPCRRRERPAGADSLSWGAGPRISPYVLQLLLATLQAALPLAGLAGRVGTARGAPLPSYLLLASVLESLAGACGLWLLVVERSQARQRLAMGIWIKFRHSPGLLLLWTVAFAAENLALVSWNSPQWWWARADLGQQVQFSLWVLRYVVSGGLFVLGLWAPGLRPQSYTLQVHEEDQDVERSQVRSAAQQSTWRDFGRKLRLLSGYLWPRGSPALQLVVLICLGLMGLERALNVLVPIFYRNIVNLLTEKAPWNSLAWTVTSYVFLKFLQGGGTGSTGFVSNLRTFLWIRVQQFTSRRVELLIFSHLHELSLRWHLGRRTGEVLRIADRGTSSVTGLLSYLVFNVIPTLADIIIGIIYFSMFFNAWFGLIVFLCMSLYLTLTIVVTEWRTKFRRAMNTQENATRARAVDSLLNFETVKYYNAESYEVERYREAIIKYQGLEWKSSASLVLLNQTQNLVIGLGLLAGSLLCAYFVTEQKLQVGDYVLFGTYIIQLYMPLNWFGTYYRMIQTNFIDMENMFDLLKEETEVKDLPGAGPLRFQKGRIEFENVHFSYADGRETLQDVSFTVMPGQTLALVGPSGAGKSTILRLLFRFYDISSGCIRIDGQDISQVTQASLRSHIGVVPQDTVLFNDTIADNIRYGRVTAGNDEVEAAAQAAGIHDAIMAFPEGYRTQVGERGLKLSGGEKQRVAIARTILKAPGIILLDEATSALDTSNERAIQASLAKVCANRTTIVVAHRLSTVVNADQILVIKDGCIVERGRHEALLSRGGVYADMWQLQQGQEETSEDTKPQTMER

[16] = AML differentiation inducers, ER-HoxA9 marrow cells – cell-based, GFP/MAC1 double positive, flow cytometry, validation set, primary screen (AID 588685;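 active = differentiation response of at least 50%, scaled between solvent and reference control, from cells with both markers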;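 also: compound exposure lasts four days before antibody staining and flow analysis; 0% = DMSO wells and 100% = 5 µM fulvestrant positive control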); details: stronger effect = higher value, normalized: vehicle 0, fulvestrant 100

CCCNCC(O)COc1ccccc1C(=O)CCc1ccccc1 (stereo not given)
percent of DMSO control GFP [1]: 101% (inactive)
GFP response vs DMSO [2]: 110% (inactive)
percent response of DMSO control [3]: 89.6% (inactive)
GFP response vs DMSO [4]: 88.7% (inactive)
GFP response, % of DMSO [5]: 92.9% (inactive)
double positive events [6]: 62.4%
vesicle binding response [6]: 894% (inactive)
inhibition [7]: 21.3% (inactive)
superoxide response (% of plate) [8]: 98.6% (inactive)
aptamer binding inhibition [9]: 3% (inactive)
response [10]: -7.14% (inactive)
inhibition [11]: -4.07% (inactive)
response [12]: 0.31% (inactive)
binding (% of control) [13]: 100% (inactive)
efflux inhibition (fraction of control) [14]: 0.11 (inactive)
inhibition [15]: -1% (inactive)
differentiation response [16]: -0.73% (inactive)

O=C(Nc1cccc(C(=O)O)c1)/C(=C\c1ccccc1)NC(=O)c1ccccc1
percent of DMSO control GFP [1]: 105% (inactive)
GFP response vs DMSO [2]: 98.3% (inactive)
percent response of DMSO control [3]: 106% (inactive)
GFP response vs DMSO [4]: 84.8% (inactive)
GFP response, % of DMSO [5]: 100% (inactive)
double positive events [6]: 58.1%
vesicle binding response [6]: 150% (inactive)
inhibition [7]: -1.49% (inactive)
superoxide response (% of plate) [8]: 95.7% (inactive)
aptamer binding inhibition [9]: 5% (inactive)
response [10]: -3.48% (inactive)
inhibition [11]: 0.49% (inactive)
response [12]: 0.44% (inactive)
binding (% of control) [13]: 99% (inactive)
efflux inhibition (fraction of control) [14]: 0.14 (inactive)
inhibition [15]: 15% (inactive)
differentiation response [16]: 11% (inactive)

CC(C)Oc1cccc(C(=O)N2CCCC2)c1
percent of DMSO control GFP [1]: 102% (inactive)
GFP response vs DMSO [2]: 106% (inactive)
percent response of DMSO control [3]: 94.2% (inactive)
GFP response vs DMSO [4]: 99.9% (inactive)
GFP response, % of DMSO [5]: 100% (inactive)
double positive events [6]: 64.7%
vesicle binding response [6]: 221% (inactive)
inhibition [7]: -4.6% (inactive)
superoxide response (% of plate) [8]: 101% (inactive)
aptamer binding inhibition [9]: 0% (inactive)
response [10]: -9.83% (inactive)
inhibition [11]: -4.57% (inactive)
response [12]: 1.82% (inactive)
binding (% of control) [13]: 93.2% (inactive)
efflux inhibition (fraction of control) [14]: 0.14 (inactive)
inhibition [15]: -4% (inactive)
differentiation response [16]: 9.04% (inactive)

CCOC(=O)C1=C[C@]2(CC)CCCN3CCc4c(n1c1ccccc41)[C@@H]32
percent of DMSO control GFP [1]: 98.4% (inactive)
GFP response vs DMSO [2]: 107% (inactive)
percent response of DMSO control [3]: 96.6% (inactive)
GFP response vs DMSO [4]: 104% (inactive)
GFP response, % of DMSO [5]: 96.5% (inactive)
double positive events [6]: 56.4%
vesicle binding response [6]: 43.9% (inactive)
inhibition [7]: -4.6% (inactive)
superoxide response (% of plate) [8]: 92.5% (inactive)
aptamer binding inhibition [9]: -1% (inactive)
response [10]: -5% (inactive)
inhibition [11]: -10.5% (inactive)
response [12]: 4.61% (inactive)
binding (% of control) [13]: 97.2% (inactive)
efflux inhibition (fraction of control) [14]: -0.23 (inactive)
inhibition [15]: 8% (inactive)
differentiation response [16]: -3.67% (inactive)

C[C@H]([C@@H](N)C(=O)N[C@@H](C(=O)O)[C@@H]1O[C@H](n2ccc(=O)[nH]c2=O)[C@@H](O)[C@H]1O)[C@@H](O)c1ccc(O)cn1
percent of DMSO control GFP [1]: 91.5% (inactive)
GFP response vs DMSO [2]: 130% (inactive)
percent response of DMSO control [3]: 93.9% (inactive)
GFP response vs DMSO [4]: 82.5% (inactive)
GFP response, % of DMSO [5]: 84.5% (inactive)
double positive events [6]: 59.1%
vesicle binding response [6]: 184% (inactive)
inhibition [7]: -9.06% (inactive)
superoxide response (% of plate) [8]: 117% (inactive)
aptamer binding inhibition [9]: 7% (inactive)
response [10]: -4.72% (inactive)
inhibition [11]: 5.36% (inactive)
response [12]: 2.7% (inactive)
binding (% of control) [13]: 104% (inactive)
efflux inhibition (fraction of control) [14]: -0.06 (inactive)
inhibition [15]: 9% (inactive)
differentiation response [16]: 4.09% (inactive)

C#C[C@]1(O)CC[C@H]2[C@@H]3CCc4cc(OC)ccc4[C@H]3CC[C@@]21C
percent of DMSO control GFP [1]: 103% (inactive)
GFP response vs DMSO [2]: 104% (inactive)
percent response of DMSO control [3]: 102% (inactive)
GFP response vs DMSO [4]: 126% (inactive)
GFP response, % of DMSO [5]: 115% (inactive)
double positive events [6]: 63.7%
vesicle binding response [6]: 229% (inactive)
inhibition [7]: 3.14% (inactive)
superoxide response (% of plate) [8]: 115% (inactive)
aptamer binding inhibition [9]: -1% (inactive)
response [10]: -13.2% (inactive)
inhibition [11]: 31.4% (inactive)
response [12]: 0.87% (inactive)
binding (% of control) [13]: 108% (inactive)
efflux inhibition (fraction of control) [14]: -0.04 (inactive)
inhibition [15]: 5% (inactive)
differentiation response [16]: -2.03% (inactive)

CCNC1=C(Cl)C(=O)c2ccccc2C1=O
percent of DMSO control GFP [1]: 104% (inactive)
GFP response vs DMSO [2]: 104% (inactive)
percent response of DMSO control [3]: 91.8% (inactive)
GFP response vs DMSO [4]: 127% (inactive)
GFP response, % of DMSO [5]: 113% (inactive)
double positive events [6]: 59.8%
vesicle binding response [6]: 159% (inactive)
inhibition [7]: 21% (inactive)
superoxide response (% of plate) [8]: 229% (inactive)
aptamer binding inhibition [9]: 3% (inactive)
response [10]: -20% (inactive)
inhibition [11]: -22.4% (inactive)
response [12]: 1.03% (inactive)
binding (% of control) [13]: 104% (inactive)
efflux inhibition (fraction of control) [14]: -0.09 (inactive)
inhibition [15]: -12% (inactive)
differentiation response [16]: 0.92% (inactive)

O=C(NC(=S)Nc1ccc2c(c1)OCCO2)c1ccccc1F
percent of DMSO control GFP [1]: 103% (inactive)
GFP response vs DMSO [2]: 108% (inactive)
percent response of DMSO control [3]: 101% (inactive)
GFP response vs DMSO [4]: 93% (inactive)
GFP response, % of DMSO [5]: 97.7% (inactive)
double positive events [6]: 61.5%
vesicle binding response [6]: 2360% (inactive)
inhibition [7]: 1.12% (inactive)
superoxide response (% of plate) [8]: 109% (inactive)
aptamer binding inhibition [9]: 2% (inactive)
response [10]: 5.42% (inactive)
inhibition [11]: 7.78% (inactive)
response [12]: 1.01% (inactive)
binding (% of control) [13]: 98.5% (inactive)
efflux inhibition (fraction of control) [14]: -0.12 (inactive)
inhibition [15]: 9% (inactive)
differentiation response [16]: 0% (inactive)

Cc1ccc([N+](=O)[O-])cc1NC1OC(CO)C(O)C1O (stereo not given)
percent of DMSO control GFP [1]: 102% (inactive)
GFP response vs DMSO [2]: 105% (inactive)
percent response of DMSO control [3]: 104% (inactive)
GFP response vs DMSO [4]: 120% (inactive)
GFP response, % of DMSO [5]: 109% (inactive)
double positive events [6]: 56.8%
vesicle binding response [6]: 186% (inactive)
inhibition [7]: -16.4% (inactive)
superoxide response (% of plate) [8]: 108% (inactive)
aptamer binding inhibition [9]: 4% (inactive)
response [10]: -23% (inactive)
inhibition [11]: 7.17% (inactive)
response [12]: 2.59% (inactive)
binding (% of control) [13]: 103% (inactive)
efflux inhibition (fraction of control) [14]: -0.04 (inactive)
inhibition [15]: 3% (inactive)
differentiation response [16]: 2.89% (inactive)

O=C(c1cccnc1)N1N=C(C2CC2)CC1(O)C(F)(F)F (stereo not given)
percent of DMSO control GFP [1]: 99.1% (inactive)
GFP response vs DMSO [2]: 104% (inactive)
percent response of DMSO control [3]: 93.9% (inactive)
GFP response vs DMSO [4]: 115% (inactive)
GFP response, % of DMSO [5]: 104% (inactive)
double positive events [6]: 60.4%
vesicle binding response [6]: 353% (inactive)
inhibition [7]: -7.25% (inactive)
superoxide response (% of plate) [8]: 106% (inactive)
aptamer binding inhibition [9]: 2% (inactive)
response [10]: -5.28% (inactive)
inhibition [11]: 2.62% (inactive)
response [12]: -0.29% (inactive)
binding (% of control) [13]: 101% (inactive)
efflux inhibition (fraction of control) [14]: -0.1 (inactive)
inhibition [15]: 10% (inactive)
differentiation response [16]: -28% (inactive)

— PubChem BioAssay
